From PubChem
aSyn yeast inh: qHTS of alpha-syn Inhibitors; 0.14% of 370,000 active; Yeast expressing alpha-synuclein, growth rescue, BacTiter-Glo, 24 h; Potency, µM (series often up to 46.1 µM), without a hit: at the highest dose growth rescue (activation), usual class: activators; note: % of control where 0% means no effect; nearly all actives have a fitted effect of over 65% in size
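Screening used galactose-induced yeast with toxic alpha-synuclein levels, exposed to compound for 24 hr at 30 deg C. Cell growth, read with BacTiter-Glo luminescence, gave the measured signal.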
FUS yeast rescue: qHTS for Suppressors of FUS Proteinopathy: Primary screen using FUS-linked yeast assay; 0.24% of 390,000 active; Potency, µM (series often up to 76.6 µM), hits mostly activators; S. cerevisiae FUS-expressing, growth rescue, OD600, 24 h;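 note: plate controls were DMSO vehicle for no effect and reference control for full effect; nearly all actives have a fitted effect of over 55% in size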
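Yeast expressing FUS under galactose induction, OD 0.005 in 2% galactose medium; compounds in a dilution series, 24 h at 30C. Growth rescue by absorbance at 600 nm; CP55940 positive control, DMSO negative.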
TDP-43 yeast inh: qHTS of TDP-43 Inhibitors; TDP-43 expressing yeast growth rescue, BacTiter-Glo, 24 h; Potency, µM (top dose mostly 46.1 µM), for inactives: top-dose growth rescue (activation), most hits filed as activators; 1.8% of 410,000 active; AID 652104, 2013; note: % of control where 0% means no effect; nearly all actives have a fitted effect of over 50% in size
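Yeast expressing TDP-43 (pregrown in raffinose, seeded at OD600=0.02 in galactose medium) exposed to compounds 24 hr at 30 deg C. Growth read by BacTiter-Glo luminescence; rescue of toxicity appears as increased signal.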
Abeta rescue: qHTS for compounds that reverse cellular toxicity of Amyloid beta (A-beta) peptide in yeast: Primary Screen | yeast expressing A-beta42, growth rescue, OD600, 48 h; response scale: 0% DMSO, 100% iron-clioquinol control | Potency, µM (top dose mostly 46.1 µM), most hits filed as activators | 0.063% of 410,000 active; note: nearly all actives have a fitted effect of over 55% in size
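Yeast growth medium received pinned compounds, then yeast cells expressing toxic A-beta were added; plates incubated at 30 C for 48 hr. Growth read as absorbance at 600 nm, normalized to DMSO and equimolar FeCl3 plus clioquinol controls.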
Numbers without * were called inactive. This is a sample that favours compounds with a hit; in the whole collection about 2.1% have one here. Calls come from the whole dose curve; as a rule, active = well fitted curve in the direction sought with a large enough effect; inconclusive = small, poorly fitted or top-dose-only effect, or another doubt; inactive = no such curve, though single readings can be large; an effect the other way counts as inactive or inconclusive. Potency is the fitted concentration of half-maximal effect.

`COc1ccc(Nc2nc(C)c(-c3ccccc3)s2)cc1` gave aSyn yeast inh -18%, TDP-43 yeast inh 13µM* and Abeta rescue inactive.
`COc1ccc(/C=C/C(=O)c2ccc3c(c2)OCO3)c(OC)c1` gave aSyn yeast inh -15%, FUS yeast rescue inactive, TDP-43 yeast inh 12% and Abeta rescue inactive.
`Cn1c2nc3ccccc3c-2nc2ccccc21` gave aSyn yeast inh 16µM*, FUS yeast rescue inactive, TDP-43 yeast inh 20% and Abeta rescue inactive.
CCCSc1nc(N2CCOCC2)c2c(c1C#N)CCCC2 was read as aSyn yeast inh 2%, FUS yeast rescue inactive, TDP-43 yeast inh inconclusive and Abeta rescue inactive.
For O=C(O)/C=C/c1cnn(-c2ccccc2)c1 the results were aSyn yeast inh 0%, FUS yeast rescue inactive, TDP-43 yeast inh 35µM* and Abeta rescue inactive.
For O=C1N[C@@H](Cc2c[nH]c3ccccc23)COC(=O)[C@@H](Cc2ccc(F)cc2)C/C=C\C[C@H]1CC(=O)N(CCO)Cc1ccccc1 the results were aSyn yeast inh 1%, FUS yeast rescue inconclusive, TDP-43 yeast inh 4% and Abeta rescue inactive.
For Cc1ccc(S(=O)(=O)N(CC(=O)Nc2ccc(C)c(Cl)c2)C(=O)N2CCN(C)CC2)cc1 the results were aSyn yeast inh -2%, FUS yeast rescue inactive, TDP-43 yeast inh -8% and Abeta rescue inactive.
`CC(C)N(c1nnc(N)s1)C(C)C` gave aSyn yeast inh 2%, FUS yeast rescue inactive, TDP-43 yeast inh 15% and Abeta rescue inactive.
`COc1ccccc1NC(=O)c1cc2ccccc2o/c1=N\O` gave aSyn yeast inh -14%, TDP-43 yeast inh 18µM* and Abeta rescue inactive.
CSc1ccc(CCNC(=O)c2nn(C)c3c2CS(=O)(=O)c2ccccc2-3)cc1 was read as aSyn yeast inh 8%, FUS yeast rescue inactive, TDP-43 yeast inh 25µM* and Abeta rescue inactive.
`O=C(/C=C/c1c(F)cccc1Cl)c1ccc(F)cc1` gave aSyn yeast inh -14%, FUS yeast rescue inactive, TDP-43 yeast inh 5% and Abeta rescue inactive.
CC1C(=O)N(Cc2cn(CCC3OCCO3)nn2)CCS(=O)(=O)N1Cc1ccc(-c2ccc(Cl)cc2)cc1 (stereo unspecified) was read as aSyn yeast inh 1%, FUS yeast rescue inconclusive, TDP-43 yeast inh 28µM* and Abeta rescue inactive.
`COc1ccccc1Cn1c(CNS(=O)(=O)c2ccc(Cl)s2)nc2cccnc21` gave FUS yeast rescue inactive, TDP-43 yeast inh 0% and Abeta rescue inactive.
O=C1c2sccc2-c2cccc3cccc1c23 was read as aSyn yeast inh inconclusive, FUS yeast rescue inactive, TDP-43 yeast inh -52% and Abeta rescue inactive.
`Fc1ccc(-n2ncc3c(NCCC4=CCCCC4)ncnc32)cc1` gave FUS yeast rescue inactive, TDP-43 yeast inh inconclusive and Abeta rescue inactive.
For O=C(CSc1cccc(C(F)(F)F)c1)NCc1ccccc1 the results were aSyn yeast inh 4%, FUS yeast rescue inactive, TDP-43 yeast inh 11µM* and Abeta rescue inactive.
Screening COc1ccc(NC(=O)CSc2nc3ccccc3n2CC(=O)N(C)c2ccc(F)cc2)cc1 returned FUS yeast rescue inactive, TDP-43 yeast inh 6% and Abeta rescue inactive.
Screening CC(C)C[C@H](NC(=O)c1nc[nH]c1C(=O)NC1CCN(C(=O)OC(C)(C)C)CC1)C(=O)OC(C)(C)C returned aSyn yeast inh -3%, FUS yeast rescue 14µM*, TDP-43 yeast inh 2% and Abeta rescue inactive.
For Cc1cccc(Cn2c(=O)oc3ccc(C)cc32)c1 the results were aSyn yeast inh 4%, FUS yeast rescue inactive, TDP-43 yeast inh 20µM* and Abeta rescue inactive.
For Cc1cccc(NC(=O)c2ccc(COc3ccc(Cl)cc3Cl)o2)n1 the results were aSyn yeast inh -5%, FUS yeast rescue inconclusive, TDP-43 yeast inh 18µM* and Abeta rescue inactive.
`COc1ccc(C(=O)n2nc(C)cc2Nc2ccccc2)cc1` gave aSyn yeast inh -18%, FUS yeast rescue inactive, TDP-43 yeast inh 35µM* and Abeta rescue inactive.
`O=C(COc1ccc(-c2ccccc2)cc1)Nc1cccnc1` gave aSyn yeast inh -9%, FUS yeast rescue inactive, TDP-43 yeast inh 22µM* and Abeta rescue inactive.
